Reference: the supplement of paper PMC4683952
Structures can show the parent of a compound that is named as a salt. Hit rate of the full screen: of about 1,200 compounds, about 50 (4%) showed activity. No stated cut-off is given here; in the data, all actives reach 1.3 or more but so do some inactives. The list comes from a sample in which actives are over-represented; it also holds similar structures and randomly drawn compounds.

test system: Lgr5 (MarsCy1-Lgr5-EGFP, U2OS); assay: cell-surface Lgr5 expression (SCi1 fluorescence, background-subtracted) relative to WT DMSO (fold of DMSO control); higher = more Lgr5 at the plasma membrane, active = hit call of the paper; details: U2OS MarsCy1-Lgr5-EGFP stable; treatment time: overnight; 16 µM; library: Johns Hopkins Clinical Compound Library

Compound	cell-surface Lgr5 expression
O=P([O-])([O-])O.[K+].[K+] [Potassium phosphate dibasic]	1.09 (inactive)
O.O.O.O.O.O.[Br-].[Br-].[Sr+2] [Strontium bromide hexahydrate]	0.469 (inactive)
Nc1ccc2cc3ccc(N)cc3nc2c1 [Proflavine hemisulfate salt hydrate, powder]	1.06 (inactive)
CCCCCCCCCCCCCCCCCC(=O)[O-].CCCCCCCCCCCCCCCCCC(=O)[O-].[Zn+2] [Zinc stearate]	0.658 (inactive)
C=CC[N+]1([C@H]2C[C@H]3[C@@H]4CC[C@H]5C[C@H](O)[C@@H](N6CCOCC6)C[C@]5(C)[C@H]4CC[C@]3(C)[C@H]2OC(C)=O)CCCC1 [Rocuronium bromide (Zemuron)]	1.2 (inactive)
CCCCC(C)(O)C/C=C/[C@H]1[C@H](O)CC(=O)[C@@H]1CCCCCCC(=O)OC (mixture of isomers) [Misoprostol]	1.07 (inactive)
O=C(Cc1cccs1)N[C@@H]1C(=O)N2C(C(=O)O)=C(/C=C/c3ccc([N+](=O)[O-])cc3[N+](=O)[O-])CS[C@H]12 [Nitrocefin]	0.867 (inactive)
CCOC(C)OCC [Acetal]	1.06 (inactive)
CC(=O)O[C@]1(C(C)=O)CC[C@H]2[C@@H]3C=C(Cl)C4=CC(=O)CC[C@]4(C)[C@H]3CC[C@@]21C [Chlormadinone acetate]	1.09 (inactive)
C=C1C[C@H]2[C@@H]3C=C(C)C4=CC(=O)CC[C@]4(C)[C@H]3CC[C@]2(C)[C@@]1(OC(C)=O)C(C)=O [Melengestrol acetate]	1.58 (active)
CC(=O)O[C@]1(C(C)=O)CC[C@H]2[C@@H]3C=C(C)C4=CC(=O)CC[C@]4(C)[C@H]3CC[C@@]21C [Megestrol Acetate]	1.29 (inactive)
CO[C@H]1C=CO[C@@]2(C)Oc3c(C)c(O)c4c(O)c(c(C=O)c(O)c4c3C2=O)NC(=O)C(C)=CC=C[C@H](C)[C@H](O)[C@@H](C)[C@@H](O)[C@@H](C)[C@H](OC(C)=O)[C@@H]1C [3-formyl Rifamycin]	1.12 (inactive)
O=C([O-])[O-].[Ca+2] [Calcium carbonate]	0.936 (inactive)
COC(=O)Nc1nc2cc([S+]([O-])c3ccccc3)ccc2[nH]1 (configuration not stated) [Oxfendazole]	1.18 (inactive)
O=[N+]([O-])c1ccc(O)cc1 [4-Nitrophenol]	1.17 (inactive)
[Na+].[OH-] [Sodium hydroxide]	0.75 (inactive)
COc1ccc2cc([C@H](C)C(=O)O)ccc2c1 [Naproxen (s-6-methoxy methyl 2-naphthalene acetic acid)]	0.783 (inactive)
COc1ccc2cc([C@H](C)C(=O)O)ccc2c1 [Naproxen sodium]	1.03 (inactive)
COc1ccc2cc(CCC(C)=O)ccc2c1 [Nabumetone]	1.32 (active)
COc1ccc(C(=O)c2ccccc2O)c(O)c1 [Dioxybenzone (2,2'-Dihydroxy-4-methoxybenzophenone)]	0.985 (inactive)
O=C([O-])C[NH+](CC(=O)[O-])CC(=O)[O-].O=C([O-])C[NH+](CC(=O)[O-])CC(=O)[O-].O=C([O-])C[NH+](CC(=O)[O-])CC(=O)[O-].[Na+].[Na+].[Na+].[Na+].[Na+].[Na+].[Na+].[O]=[Bi][O]C(=O)C[NH+](CC(=O)[O-])CC(=O)[O-] [Bismuth Sodium Triglycollamate (Nitrilotriacetic acid)]	1.08 (inactive)
COc1ccc2[nH]c([S+]([O-])Cc3ncc(C)c(OC)c3C)nc2n1 (configuration not stated) [Tenatoprazole]	1.17 (inactive)
[I-].[Na+] [Sodium iodide]	1.13 (inactive)
C[C@@H](C1=C(CCN(C)C)Cc2ccccc21)c1ccccn1 [Dimethindene (S, +) maleate]	1.32 (inactive)
CCCCCCCCCCCCN [Dodecylamine]	0.823 (inactive)
C[N+](C)(CCOc1ccccc1)Cc1ccccc1.O=C([O-])c1cc2ccccc2cc1O [Bephenium hydroxy-naphthoate]	1.05 (inactive)

Compound	cell-surface Lgr5 expression
Cc1cc(C(C)(C)CC(C)(C)C)ccc1OCCOCC[N+](C)(C)Cc1ccccc1 [Methylbenzethonium chloride]	1.67 (active)
CCCCCCCCCCCC[N+](C)(C)Cc1ccccc1	0.391 (inactive)
CC(=O)SCC(Cc1ccccc1)C(=O)NCC(=O)OCc1ccccc1 (configuration not stated) [Racecadotril]	1.24 (inactive)
N.O=C(O)CC(O)(CC(=O)O)C(=O)O.[Fe+3] [Ferric ammonium citrate]	1.06 (inactive)
N=C(N)N [Guanidine hydrochloride]	0.767 (inactive)
O.O.O.O.O.O.O.O=S(=O)([O-])[O-].[Mg+2] [Magnesium sulfate]	1.04 (inactive)
C=CC1=C(C(=O)O)N2C(=O)[C@@H](NC(=O)/C(=N\O)c3csc(N)n3)[C@H]2SC1 [Cefdinir]	1.06 (inactive)
O=C(O[C@@H]1Cc2c(O)cc(O)cc2O[C@@H]1c1ccc(O)c(O)c1)c1cc(O)c(O)c(O)c1 [Epicatechin gallate (-)]	1.14 (inactive)
C[C@](N)(Cc1ccc(O)c(O)c1)C(=O)O [Methyl-DOPA (alpha-methyl-L-beta-3,4-dihydroxyphenylalanine)]	0.929 (inactive)
N[C@@H](Cc1ccc(O)c(O)c1)C(=O)O [Levodopa (L-beta-3,4-Dihydroxyphenylananine)]	0.449 (inactive)
NCCc1ccc(O)c(O)c1 [Dopamine (3-Hydroxytyramine hydrochloride)]	1.51 (active)
NCCc1ccc(O)c(O)c1 [3-hydroxytyramine (Dopamine)]	1.43 (active)
CC(=O)N[C@@H](CCC(N)=O)C(=O)O [Aceglutamide (N-acetyl-L-glutamine)]	1.2 (inactive)
CN1CC(O)C2=C/C(=N/NC(N)=O)C(=O)C=C21 (configuration not stated) [Carbazochrome (Adrenochrome semicarbazone)]	1.16 (inactive)
Cc1cc(N)c2ccccc2c1O [Vitamin K5 hydrochloride]	0.778 (inactive)
O=P([O-])(O)O.[K+] [Potassium phosphate monobasic]	1.24 (inactive)
C[C@@H]1C[C@H]2[C@@H]3C[C@H](F)C4=CC(=O)C=C[C@]4(C)[C@@]3(F)[C@@H](O)C[C@]2(C)[C@@]1(O)C(=O)COC(=O)C(C)(C)C [Flumethasone pivalate]	1.37 (active)
C[C@@H]1C[C@H]2[C@@H]3C[C@H](F)C4=CC(=O)C=C[C@]4(C)[C@@]3(F)[C@@H](O)C[C@]2(C)[C@@]1(O)C(=O)CO [Flumethasone]	1.48 (active)
[Ca+2].[OH-].[OH-] [Calcium hydroxide]	1.1 (inactive)
O.O=C([O-])CN(CCN(CC(=O)[O-])CC(=O)[O-])CC(=O)[O-].[Ca+2].[Na+].[Na+] [Edetate calcium disodium (Calcium disodium versenate)]	0.981 (inactive)
O.O=C([O-])CN(CCN(CC(=O)[O-])CC(=O)[O-])CC(=O)[O-].[Ca+2].[Na+].[Na+]	1 (inactive)
Cc1cc2nc3ccc(N(C)C)cc3[s+]c2cc1N [Tolonium chloride (Toluidine blue O)]	1.15 (inactive)
c1ccc(-c2ccc(C(c3ccccc3)n3ccnc3)cc2)cc1 (configuration not stated) [Bifonazole]	1.04 (inactive)
[Fe+3].[Fe+3].[O-2].[O-2].[O-2].[O-2].[Zn+2] [Calamine]	0.886 (inactive)
Cc1ncc(CSSCc2cnc(C)c(O)c2CO)c(CO)c1O [Pyrithioxin]	1.16 (inactive)
CN(C)CCOC(C)(c1ccccc1)c1ccc(Cl)cc1 (configuration not stated) [Chlorphenoxamine hydrochloride]	1.15 (inactive)

Compound	cell-surface Lgr5 expression
O=CC(O)C(O)C(O)C(O)CO (configuration not stated) [Glucose (D)]	1.02 (inactive)
O=C([O-])C(O)C(O)C(=O)[O-].[K+].[Na+] (configuration not stated) [Potassium sodium tartrate tetrahydrate]	1.1 (inactive)
O=C[C@H](O)[C@@H](O)[C@H](O)[C@H](O)C(=O)[O-].[Na+] [Sodium glucuronate (D-Glucuronic acid)]	1.32 (active)
Cc1ccc2c(Br)cc(Br)c(O)c2n1 [Broquinaldol (5,7-dibromo-8-hydroxy-quinaldine)]	1.1 (inactive)
Cc1ccc(/C(=C\CN2CCCC2)c2cccc(/C=C/C(=O)O)n2)cc1 [Acrivastine]	1.15 (inactive)
N[C@@H](C(=O)N[C@@H]1C(=O)N2C(C(=O)O)=C(Cl)CC[C@H]12)c1ccccc1 [Loracarbef]	0.67 (inactive)
CCCCOC(=O)c1ccc(N)cc1 [Butamben (n-butyl p aminobenzoate)]	1 (inactive)
CCN(CC)CCOC(=O)c1ccc(N)cc1 [Procaine hydrochloride]	0.937 (inactive)
CCCCN(CCCC)CCCOC(=O)c1ccc(N)cc1 [Butacaine]	1.62 (active)
Cc1ncc(COP(=O)(O)O)c(C=O)c1O [Pyridoxal-5-phosphate]	0.951 (inactive)
CCCCn1c(=O)c2c(ncn2CC(C)=O)n(CCCC)c1=O [Denbufylline]	1.44 (inactive)
C[C@@H](O[C@H]1OCCN(Cc2n[nH]c(=O)[nH]2)[C@H]1c1ccc(F)cc1)c1cc(C(F)(F)F)cc(C(F)(F)F)c1 [Aprepitant]	1.01 (inactive)
Cn1c(NCCN(CCO)CCCc2ccc([N+](=O)[O-])cc2)cc(=O)n(C)c1=O [Nifekalant]	0.923 (inactive)
[Cl-].[Cl-].[Cl-].[In+3] [Indium(III) chloride]	0.736 (inactive)
CC[N+](CC)(CC)CC(=O)Nc1c(C)cccc1C [Lidocaine N-ethyl bromide]	1.39 (active)
CCN(CC)CC(=O)Nc1c(C)cccc1C [Lidocaine]	1.19 (inactive)
Cc1cccc(C)c1NC(=O)C(C)N (configuration not stated) [Tocainide hydrochloride]	1.07 (inactive)
O[C@@H]1[C@H](O)[C@@H](O)C=C[C@H]1O [Conduritol]	1.03 (inactive)
O=C(O)c1cc(-c2ccccc2)nc2ccccc12 [Cinchophen (2-phenyl 4-quinoline carboxylic acid)]	1.45 (active)
O=C(O)c1ccccc1I [2-Iodobenzoic acid]	1.04 (inactive)
Nc1c2ccccc2nc2ccccc12 [Aminacrine (9-Aminoacridine)]	0.26 (inactive)
O=C(O)c1cc(O)c(O)c(O)c1 [Gallic acid]	0.979 (inactive)
O=C(Nc1ccccc1)c1cc(Cl)ccc1O [5-Chlorosalicylanilide]	1.12 (inactive)
COC1=C(OC)C(=O)C(CCCCCCCCCCO)=C(C)C1=O [Idebenone]	1.04 (inactive)
CC1(C)S[C@@H]2[C@H](NC(=O)COc3ccccc3)C(=O)N2[C@H]1C(=O)O.CN(C)[C@@H]1C(O)=C(C(=O)NCN2CCN(CCO)CC2)C(=O)[C@@]2(O)C(O)=C3C(=O)c4c(O)cccc4[C@@](C)(O)[C@H]3C[C@@H]12 [Penimepicycline]	0.846 (inactive)
